This passage reports Percent Effect results from ChEMBL document CHEMBL3988442, “University of Dundee, Small-Polar-MMV Screening Library” (2021).

Hit rate of the full screen: of about 69,000 compounds, about 420 (0.61%) showed an effect of 50% or more. The sample as a whole holds a higher share of strong results than the screen did.

The test concerns the target T1, Histidine--tRNA ligase (Leishmania infantum) (UniProt A4I591).
T1 sequence (whole entry): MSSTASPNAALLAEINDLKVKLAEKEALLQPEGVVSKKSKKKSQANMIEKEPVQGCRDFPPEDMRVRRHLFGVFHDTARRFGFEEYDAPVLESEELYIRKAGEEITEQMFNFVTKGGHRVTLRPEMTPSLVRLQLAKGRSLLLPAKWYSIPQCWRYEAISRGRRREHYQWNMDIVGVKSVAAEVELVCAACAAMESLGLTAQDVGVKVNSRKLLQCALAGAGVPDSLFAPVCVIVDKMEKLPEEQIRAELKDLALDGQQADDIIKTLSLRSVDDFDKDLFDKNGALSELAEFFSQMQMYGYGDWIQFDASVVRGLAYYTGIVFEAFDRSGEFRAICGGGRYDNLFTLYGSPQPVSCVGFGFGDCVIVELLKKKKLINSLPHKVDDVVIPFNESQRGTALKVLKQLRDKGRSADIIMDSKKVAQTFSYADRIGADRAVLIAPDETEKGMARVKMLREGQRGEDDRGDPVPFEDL
The test is described as follows: Leishmania infantum Histidine tRNA synthetase (LdHisRS). The format is functional. Set-up: scale not given: in the data most compounds retested in dose-response had high values. The conditions noted are these: 30 µM.
As to `Cc1cnc(N2C[C@@H]3[C@@H](C(=O)NCC(C)C)CCS(=O)(=O)[C@@H]3C2)nc1`, the Percent Effect stood at 12.3%.
As to `CC(=O)c1c(C)nn(CC(=O)Nc2ccc(Br)cc2)c1C`, the Percent Effect was 71.3%.
Regarding `CSc1nc(N)cc(N2C[C@@H]3CC[C@H](C2)N(CC2CC2)C3=O)n1`, the Percent Effect is 24.7%.
Next, `CCC1CN(CCC(=O)N(C)C)CCN1CCOC` (stereo unspecified): 50%; `CC/N=c1/c(NC(=O)NCCOC)c(O)oc2ccccc12`: 12.4%; `CCn1nc2c(cc1=O)CN(Cc1nc(-c3cccnc3)no1)CC2`: 14.7%.
Next, `Cc1ccc(-c2nc(CC(=O)N3CCN(c4cnccn4)CC3)cs2)o1`: 28.7%; `Nc1cccnc1N1CCCCCC1`: 58.3%; `Cn1cc(NC(=O)Nc2ccccn2)cc(Cl)c1=O`: 121%.
For the compound `COc1cc(CCC(C)O)c(OC)c2c1OCO2` (stereo unspecified), the Percent Effect is 0%.
Regarding `Cc1cc2n(n1)CCN(c1nc(N(C)C)nc3c1CCNC3)C2`, the Percent Effect was 36.7%.
In the case of `O=C(c1ccccn1)N1C[C@H]2CCC[C@@]2(COCC2CCOCC2)C1` it was 10.1%.
Next, `O=C(CN1C[C@H]2C[C@H](OCc3ccccc3)C[C@H]2C1)N1CCOCC1`: 15.7%.
`CCN(CC1CCOCC1)C(=O)Cn1cccc(C(F)(F)F)c1=O`: the Percent Effect worked out at 13.2%.
Take `Cc1nc([C@@H]2C[C@H]3CN(Cc4scnc4C)C[C@H]3O2)no1`: the Percent Effect is 17.1%.
Take `Nc1ccc(C(=O)N2C[C@@H]3CC[C@H](C2)N(Cc2ccccc2)C3)cn1`: the Percent Effect was found to be 9.57%.
Regarding `COCCN1CCCn2cnc(CN(C)C(C)C)c2C1`, the Percent Effect was 30%.
`CCCC(=O)N(CCN1CCOCC1)c1nc2c(OC)ccc(C)c2s1`: the Percent Effect is -3.48%.
Consider `Cc1nc(CN2C[C@@H]3CN(C(=O)c4cnccn4)C[C@@H]3C2=O)cs1`, for which the Percent Effect came to 2.94%.
Regarding `Cc1ccccc1CC(C)(C)NC(=O)COc1cccc(C(N)=O)c1`, the Percent Effect worked out at 22.1%.
As to `COc1ccccc1C1CC(=O)Nc2nc(N3CCCCC3)sc21` (stereo unspecified), the Percent Effect was determined as 118%.
As to `CN1CCN(Cc2cccc(NCc3cc[nH]n3)c2)CC1`, the Percent Effect was 12.3%.
In the case of `Cc1ccc(CN2C[C@@H]3C[C@H](C(=O)NCC4CC4)N(C)[C@@H]3C2)o1` it was 10.1%; in that of `Cc1noc(C)c1C(=O)N1C[C@H]2CCC[C@@]2(COc2ccccn2)C1`, 17.6%.
For the compound `CN1CC2(CCN(C(=O)c3ccc(=O)n(C)c3)CC2)CC1=O`, the Percent Effect worked out at -38.8%.
For the compound `CNc1[nH]nc(N)c1C(=O)Nc1ccc(OC)cc1`, the Percent Effect is 27.5%.
On to `COC(=O)c1ccc(CNC(=O)Nc2ccc(=O)n(C)c2)cc1`, for which the Percent Effect turned out to be 120%.
For `Cc1ccc(CN2CC[C@H]3C(=O)N(Cc4cccnc4)CCO[C@H]3C2)o1`, the Percent Effect was determined as 5.88%.
Take `CCCn1nc2c(cc1=O)CN(Cc1cc(C)no1)CC2`: the Percent Effect is 69.7%.
In the case of `Cc1[nH]ccc1C(=O)N1C[C@H]2CC[C@@H]1CN(S(=O)(=O)N(C)C)C2` it was 16.1%; in that of `Cc1nc2ccc(C(=O)N3CCn4c(C)nnc4C3)cc2nc1C`, 21%.
`Cc1nccn1CCCn1cncc1-c1ccc2c(c1)CC(C)N2C` (stereo unspecified): the Percent Effect was 65.8%.
Turning to `Cc1nc(CN2CCc3nc(N4CCCC4)nc(NC(C)C)c3C2)cs1`, the Percent Effect is 92.3%.
On to `Cc1nccn1CCCn1cncc1-c1ccc2c(c1)CCC(C)N2C` (stereo unspecified), for which the Percent Effect amounted to 83.2%.
Regarding `Cc1nnc2n1CCN(C(=O)c1ccc(Cn3cccc3)cc1)C2`, the Percent Effect came to 51.7%.
Turning to `Cn1nc2c(cc1=O)CN(CCN1CCCC1=O)CC2`, the Percent Effect was 4.39%.
`CCCN1C[C@H]2CC[C@@H]1CN(Cc1ccc(-n3cccn3)cc1)C2`: the Percent Effect stood at 50.8%.
As to `CC(=O)N1CCCC1c1cccc(Cc2ccccc2F)n1` (stereo unspecified), the Percent Effect worked out at 0%.
In the case of `CC(C(=O)N1CCc2ccccc2C1)N(C)Cc1cscn1` (stereo unspecified), the Percent Effect is 3.9%.
In the case of `COc1ccc(C2CCCN2c2nnc(C)s2)c(OC)c1` (stereo unspecified) it was 6.25%; in that of `CCCc1ccc(CN2CCN(c3ncccn3)[C@@H]3CS(=O)(=O)C[C@@H]32)o1`, 13.2%; in that of `Cc1noc([C@@H]2C[C@@H]3CCN(c4nnc(C)s4)C[C@H]3O2)n1`, 13.5%.
In the case of `O=C(N[C@@H]1CN(Cc2ccc3c(c2)OCO3)[C@@H]2CCCO[C@@H]21)C1CC1` it was 7.55%; in that of `O=C(CN1CCc2cncnc2C1)NCCOc1cccc(Cl)c1`, 18.4%; in that of `CC(C)n1nc2c(cc1=O)CN(c1ncnc3sccc13)CC2`, 38.7%.
For the compound `CCCC(=O)Nc1ccc2c(c1)C1(CCOCC1)CN2CCOC`, the Percent Effect is 35.1%.
For the compound `CCN1c2ccc(-c3cncn3CC(=O)NC(C)(C)C)cc2CC1C` (stereo unspecified), the Percent Effect came to 42.1%.
In the case of `CN(C)C[C@H]1OC[C@@H]2CCN(C(=O)Cc3cccs3)C[C@@H]21` it was 7.89%; in that of `Cn1ccnc1Sc1ccc(N)cn1`, 91%; in that of `CC(CCc1ccccc1)NC(=O)Nc1cnn(CC(N)=O)c1` (stereo unspecified), 24.3%.
Turning to `Cc1cc(C)n(CC(=O)N2CCCCC2CCN(C)C)c(=O)n1` (stereo unspecified), the Percent Effect turned out to be 16%.
Consider `CS(=O)(=O)NC[C@]12COC[C@H]1CN(C(=O)C1CC=CC1)C2`, for which the Percent Effect came out at -44.5%.
In the case of `CC1CCN(c2ncc3c(n2)CN(c2ccc(F)cc2)C3=O)CC1` it was 12.4%; in that of `COc1ccc(N2CCC(N3CCOC(C(F)(F)F)C3)CC2)cc1` (stereo unspecified), 14.3%; in that of `Cc1cccc(CN2C[C@@H]3COC[C@]3(CNC(=O)C3CCC3)C2)c1`, 17.8%.
In the case of `Cc1nc(CN2CCO[C@H]3[C@H](OCC(=O)N(C)C)CC[C@@H]32)cs1` it was -9.73%.
Take `Cn1nc2c(cc1=O)CN(Cc1coc(-c3ccccc3)n1)CC2`: the Percent Effect came to 44.7%.
In the case of `COc1cc(-n2cc(CCO)cn2)ccc1NC(C)=O` it was 31.6%; in that of `Cc1nnc(NCc2ccccc2F)c(C#N)c1C`, 49.5%.
In the case of `CS(=O)(=O)N1CC[C@H]2C[C@@H](C(=O)N3CCOCC3)O[C@@H]2C1`, the Percent Effect was found to be -3.77%.
Turning to `Cc1ccc(CN2CCN(C(=O)C3CCC3)[C@@H]3CS(=O)(=O)C[C@@H]32)cc1C`, the Percent Effect amounted to 20.6%.
`CC(C)Cn1cncc1CNC(=O)c1cccc(CC2CCNCC2)c1`: the Percent Effect amounted to 25.6%.
Consider `COc1ccc(CN2CCn3cccc3C2C)cc1F` (stereo unspecified), for which the Percent Effect was determined as 29.5%.
For the compound `CNc1cc(-c2cccc(CN)c2)c2cc[nH]c2n1`, the Percent Effect worked out at 68.7%.
In the case of `CCC1=NN2C(=N)/C(=C\c3cccn3-c3ccc(Br)cc3)C(=O)N=C2S1`, the Percent Effect stood at 11%.
As to `Cc1cc(=O)n(C)cc1NC(=O)CC1CCC1`, the Percent Effect stood at 75%.
With `Cc1csc(N2CCN(C(=O)Cc3ccc(C)s3)CC2)n1`, the Percent Effect was found to be 35.7%.
As for `O=C([C@@H]1C[C@@H]2CCN(C3CCOCC3)C[C@H]2O1)N1CCCC1`, the Percent Effect was 6.94%.
Consider `O=C(c1ccnnc1)N1C[C@H]2CN(Cc3cccc(F)c3)C(=O)[C@H]2C1`, for which the Percent Effect was 0.917%.
In the case of `CN(C)C(=O)CO[C@H]1CN(Cc2cccc(C#N)c2)[C@@H]2COC[C@H]12`, the Percent Effect came out at -11.4%.
In the case of `Cc1ccc(C(=O)N(C2CC2)C2CC(=O)NC2=O)cc1F` (stereo unspecified), the Percent Effect was determined as 8.47%.
